High-throughput results deposited in PubChem by Broad Institute.
aSyn UTR act = Activators via SNCA 5'UTR binding, MLPCN; alpha-synuclein 5'UTR reporter, activators screen; activity score, % (tested at 7.5 µM), hits read low; 300,000 compounds, 7.1% hits; in the data active means activity score below about -60%
Numbers without * were called inactive. These entries were drawn from the full list.

SMILES	aSyn UTR act
CC(=O)c1cccc(NC(=O)NCc2ccccn2)c1	-167*
O=C(Nc1ccccc1O)c1ccc([N+](=O)[O-])cc1	-70*
CCN1CCN(Cc2ccccc2NC(=O)Nc2ccc(C)cc2)CC1	-170*
CCC(Sc1nc2ccccc2c(=O)[nH]1)C(=O)Nc1ccc(C(C)=O)cc1 (configuration not stated)	-79*
C/[N+]([O-])=C/c1c(OCc2ccc(Cl)cc2Cl)ccc2ccccc12	-72*
CCc1nc(NC(C)(C)C)c2cnn(-c3ccccc3)c2n1	-129*
Cc1cccc(NC(=O)c2cccc(OC(=S)N3CCOCC3)c2)c1C	-66*
CC(=O)Nc1cccc(NC(=O)c2ccc(COc3ccccc3)cc2)c1	-142*
CCOC(=O)c1c2c(n(C)c1C)C(=O)C(=O)c1ccc(Br)cc1-2	110
O=[N+]([O-])c1cc(/C=N/N2CCCCC2)ccc1Cl	-89*
C#CC(=O)N(c1ccc(OC)cc1OC)C(C(=O)NC1CCCC1)c1cccs1 (configuration not stated)	92
Cc1c(NC(=S)NC(=O)Cc2ccccc2)cccc1C(=O)O	-79*
CCOc1ccc(NC(=S)c2ccc3ccccc3n2)cc1	-67*
C/C(=C\c1ccccc1)C(=O)NCCc1ccccc1	-62*
O=[N+]([O-])c1ccc(O)c(C=Nc2ccc3c(c2)OCCO3)c1	-62*
NC(=O)c1cccnc1Nc1cccc([N+](=O)[O-])c1	-109*
Cc1ccc2c(C)c(C(=O)Nc3cccnc3)oc2c1	-201*
CCOC(=O)c1ccc(NC(=O)c2n[nH]c(=O)c3ccccc23)cc1	-90*
Nc1ccc(C(=O)Nc2nccs2)cc1	-87*
Cc1occc1C(=O)Nc1cccc2ccccc12	-172*
COc1cccc(NC(=O)c2nnn(Cc3ccc(Br)cc3F)c2N)c1	-80*
CC1CCc2c(sc(/N=C/c3ccco3)c2C(N)=O)C1 (configuration not stated)	-125*
C(=N\Nc1ccccn1)/c1c[nH]c2ccccc12	-114*
CNC(=O)c1ccc(-c2cc(C(F)(F)F)nn2C)s1	-142*
O=C(N/N=C/c1c[nH]c2ccccc12)c1cc(-c2ccc(-c3ccccc3)cc2)n[nH]1	-146*
SMILES	aSyn UTR act
COc1ccc(NC(=O)c2cccs2)c([N+](=O)[O-])c1	-161*
COc1ccc(C(=O)NCCOc2ccccc2Cl)c(OC)c1OC	-154*
Cc1ccccc1-n1ncc2c(SCC(=O)NCc3cccs3)ncnc21	-114*
COc1ccc(Cc2nc3ccc(C(=O)NCc4cc(C)no4)cc3o2)cc1	-104*
O=C(O)c1ccc(N/N=C/c2cn(Cc3ccc(F)cc3)c3ccccc23)cc1	-69*
CC(=O)c1sc(NC(=O)c2ccc(Cl)cc2)nc1C	-108*
CCOC(=O)C(C)N1C(=O)S/C(=C/c2cc(C)n(-c3ccccn3)c2C)C1=O (configuration not stated)	-143*
O=C(Nc1cccc(/C=C/c2nc3ccccc3c(=O)[nH]2)c1)c1ccccc1Cl	-132*
O=C(CSc1ccc(-c2cccs2)nn1)N1CCCCCC1	-71*
Cc1ccc(S(=O)(=O)Nc2cc(Cl)c(O)c3ncccc23)cc1	77
COC(=O)c1sc(NC(=O)Cc2cccs2)nc1C	-69*
Cc1ccc2nc(-c3ccccc3)cn2c1	120
CCCOc1ccc(/C=N/Nc2ccccc2[N+](=O)[O-])c(O)c1	62
O=c1c(Cl)c(N2CCCCC2)cnn1-c1nc2ccccc2[nH]1	93
COC(=O)c1ccccc1NC(=O)c1ccc2c(c1)OCCCO2	-85*
O=C(Nc1ccncc1)c1ccc2c(c1)OCCO2	-68*
CN1CCN(c2nc(-c3ccc(Br)cc3)nnc2-c2ccccc2)CC1	-123*
CCN(CC)c1ccc(/C=N/NC(=O)c2ccc(Br)o2)cc1	-160*
O=C(Nc1cccc2ccccc12)c1cnccn1	-96*
CCCOc1ccc(/C(O)=C2/C(=O)C(=O)N(CCCn3ccnc3)C2c2ccco2)cc1 (configuration not stated)	-68*
O=C(CSc1nc2ncccc2[nH]1)c1ccc2c(c1)OCO2	-86*
O=C(NCCCn1ccnc1)c1cc(-c2cccc(O)c2)on1	-65*
Cc1ccc(/C=N/N2CCN(c3ccccn3)CC2)cc1	-105*
CCCCNC(=O)CCC(=O)Nc1ccc2nc(N3CCOCC3)cc(C)c2c1	-87*
C/C(=N\NC(=O)c1cc(O)ccc1O)c1cccc(NC(=O)c2ccc(Cl)cc2)c1	-99*
SMILES	aSyn UTR act
Cc1cc(-c2ccc(N3CCOCC3)cc2)nc2ccccc12	-307*
CC(/C=N\NC(=O)c1cc(C)oc1C)=C\c1ccccc1	-119*
C/C(=N/NC(=O)c1cc2ccccc2cc1O)c1ccco1	-64*
Cc1cc(C)c2c(N)c(C(=O)NNC(=O)c3ccccc3)sc2n1	-108*
O=C(CCCN1C(=O)S/C(=C\c2ccccc2)C1=O)NNC(=O)c1ccccc1O	83
Cc1cc(C)c(C)c(OCC(=O)O/N=C(\N)c2ccccn2)c1	-110*
Cc1sc(NC(=O)c2ccc(Cl)s2)c(C(N)=O)c1C	-284*
